Experimental findings from PubChem BioAssay AID602274 (Sanford-Burnham Center for Chemical Genomics, 2012) are described below.

Structures are written as SMILES. About 160 (0.044%) of roughly 360,000 compounds were called active. Rule as the data show it: active = survival enhancement above about 18%; inactive = the rest. The entries come from a sample that favours actives as a whole.

The nature of the experiment: compounds raising survival of dissociated human iPSCs – cell-based, ATPlite luminescence, primary screen (AID 602274).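 Also: cells exposed to compounds for 16 hours before the ATP read.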 As to conditions: hiPSC single-cell survival, at 20 µM, active compounds read high, 100% = ROCK inhibitor wells, 0% = DMSO.
Regarding `Cc1c(-c2nn(C)c(=O)c3ccccc23)oc2ccc(F)cc2c1=O`, the survival enhancement is -1.5% (inactive). Then `O=C(CN1C(=O)c2cccnc2Oc2ccc(Cl)cc21)Nc1ccc(F)cc1`, with -2% (inactive); and `CC1CCN(C(=O)/C(=C\c2ccccc2F)NC(=O)c2ccccc2)CC1`, with -0.6% (inactive); and `Cc1c(C=O)c2ccccn2c1C(=O)c1ccncc1`, with 0.1% (inactive). Then `CN1CCN(C(=O)c2ccc(-c3cc4nc(NCc5cccnc5)n(C)c(=O)c4s3)cc2)CC1`, with -0.7% (inactive); and `CC1CCCCC12NC(=O)N(CC(=O)N1CCN(c3ccccc3)CC1)C2=O` (configuration not stated), with -0.5% (inactive). For `COc1ccc(C(=O)NNC(=O)c2cnccn2)cc1[N+](=O)[O-]` the value was -1.9% (inactive); for `CCN(CC)c1ccc(NC(=O)c2ccc(=O)[nH]c2)cc1S(=O)(=O)Nc1ccc(OC)cc1`, 1.7% (inactive); for `O=C(Nc1cccc2cccnc12)c1ccc2sc([C@H]3C[C@H](O)[C@@H](CO)O3)nc2c1`, -1.8% (inactive). With `CN(Cc1ccc(C(F)(F)F)cc1)C(=O)[C@H]1O[C@@H](n2cnc3c(N)ncnc32)[C@H](O)[C@@H]1O`, the survival enhancement is 20.3% (active). Turning to `CC(CCc1ccc(O)cc1)NCc1ccc(Cl)cc1Cl` (configuration not stated), the survival enhancement is 0.5% (inactive). As to `COc1ccc2c(c1)cc1n2CCN=C1NN`, the survival enhancement is 3% (inactive).

As for `CCOc1cc(/C=C/C(=O)OCC(=O)NCCN2C(=O)CSC2=O)ccc1OCC(C)C`, the survival enhancement is 3% (inactive). For `Cc1noc(C)c1CSc1nc2cc(S(=O)(=O)N3CCOCC3)ccc2o1` the value was 8.5% (inactive); for `Cc1ccc2cccc(S(=O)(=O)N3CCN(c4ccccc4F)CC3)c2n1`, 0% (inactive). Then `COc1cc(CO)c(C2(CO)CCCC2)cc1OC`, with 3.1% (inactive). Consider `O=C1CC2(CCCC2)C(=O)N1CN1CCN(S(=O)(=O)c2ccc(F)cc2F)CC1`, for which the survival enhancement was -0.8% (inactive). Turning to `O=C(Nc1ccncc1)c1c(F)cccc1F`, the survival enhancement is 39.6% (active). Then `CCc1c(C)sc(NC(=O)c2cccs2)c1C(N)=O`, with -1.4% (inactive). As to `c1ccc2cc3c(NCCN4CCOCC4)ccnc3cc2c1`, the survival enhancement is -2.3% (inactive). For `OC[C@@H]1CN(Cc2ccc(Cl)cc2)C[C@H](n2cnc3c(NCc4ccncc4)ncnc32)O1` the value was 0.8% (inactive). For `C[C@H](NC(=O)C1CC(=O)N(c2ccc3c(c2)OCCO3)C1)C(=O)N1CCC(C(=O)O)CC1` (some centres not stated) the value was -0.4% (inactive); for `O=[n+]1c2c(n([O-])c3cc(Br)ccc31)CCC2`, 3.1% (inactive). For `C[C@@H]1ON(C)[C@H]2C[C@H]3c4cc(N5CCN(C)CC5)ccc4CCN3C(=O)[C@@H]12`, the survival enhancement is -2.2% (inactive). In the case of `CN(C)S(=O)(=O)c1ccc(N2CCCC2)c(C(=O)Nc2ccc(Br)cc2F)c1`, the survival enhancement is -0.6% (inactive). As to `CN1CCN(C(=O)c2cnn(-c3ccccc3)c2NC(=O)c2ccc([N+](=O)[O-])cc2)CC1`, the survival enhancement was 0.5% (inactive).

`CC1(C)CC(N(Cc2ccccc2)C(=O)Cc2ccccc2)CCO1` (configuration not stated): the survival enhancement was -0.5% (inactive).

Take `CN(C)c1ccnc(Oc2ccc(F)cc2)c1C#N`: the survival enhancement was 1.8% (inactive). Then `O=C(N/N=C1\CCSC1)c1cc(Cl)ccc1O`, with 1.9% (inactive). For `O=C(NCc1nnc(SCC(=O)N2CCCc3ccccc32)o1)c1ccccc1F` the value was 0.9% (inactive); for `CC(C)Oc1ccc(S(=O)(=O)N2CCOCC2)cc1NC(=O)C1CSC2(C)CCC(=O)N12` (configuration not stated), -0.5% (inactive). For `Cc1ccccc1C(OCCN(C)C)C1CCCCC1` (configuration not stated) the value was -3.9% (inactive).

Consider `CC(=O)Nc1ccccc1C(=O)C(=O)Nc1ccc(F)cc1`, for which the survival enhancement is 3.3% (inactive). For `Cc1ccc2c(c1)nnc1nnc(SCC(=O)O)n12`, the survival enhancement was -0.2% (inactive).

Take `CC(C)CC(CC(C)C)=NNC(=O)c1ccc(CSc2nncn2C)cc1`: the survival enhancement was 2.3% (inactive). For `CN(C)N(C)C(=O)C(O)(c1ccccc1)c1ccccc1` the value was -0.9% (inactive). For `CC(C)(C)C(=O)NCCCNc1ccc([N+](=O)[O-])cc1` the value was -0.5% (inactive). As for `CC(=O)OCCN(CCCn1c(-c2ccncc2)nc2ccccc21)c1nc(-c2ccc(C)cc2)cs1`, the survival enhancement is 0.8% (inactive). Then `COC(=O)CCSc1cc([N+](=O)[O-])cc2c1c(C1OCCS1)nn2-c1ccccc1` (configuration not stated), with 19.1% (active); and `CC(C)CCN1CCN(C/C=C/c2ccco2)CC1CCO` (configuration not stated), with -0.4% (inactive); and `COc1cc(OC)cc(C(=O)Nc2ncc3c(n2)CC(C)(C)CC3=O)c1`, with 1.7% (inactive).

Regarding `O=C(OCCN1C(=O)c2ccccc2C1=O)[C@@H]1CC(O)CN1S(=O)(=O)c1ccccc1[N+](=O)[O-]` (some centres not stated), the survival enhancement is -1.2% (inactive). For `CCC(=O)c1ccc(OCC(O)CN2C(=O)NC(C)(C)C2=O)cc1` (configuration not stated) the value was 0.2% (inactive); for `CCc1nc2ccc(C(=O)Nc3cccc(OC)c3)cn2c1N(CCC(C)C)CCN(C)C`, -0.8% (inactive); for `COc1ccccc1NC(=O)N1CCCC1C(=O)NCc1cccs1` (configuration not stated), -0.5% (inactive).

As to `CC(C)CCOc1ccc(C(=O)Nc2cc(S(=O)(=O)N3CCOCC3)ccc2N2CCOCC2)cc1`, the survival enhancement is -2.4% (inactive). Turning to `O=C(CCc1[nH]c2ccccc2c1Sc1ccccc1)N(CCO)CCO`, the survival enhancement is -1% (inactive). Then `C=CCc1cccc2cc(C(=O)NC3CCCC3)c(=O)oc12`, with 0.2% (inactive); and `Cc1cccc([C@@H]2[C@@H]3C(=O)N(Cc4ccccc4)C(=O)[C@@H]3[C@]3(Cc4ccc(Cl)cc4)C(=O)N(c4cccc(Cl)c4)C(=O)N23)c1`, with -0.6% (inactive). For `COC(=O)[C@@H]1C[C@H]2CC[C@H](O)C[C@H]2N1Cc1ccc(N2CCN(C)CC2)cc1` the value was -2.9% (inactive); for `Cc1nc2ccccc2nc(=O)c1NNc1ccc([N+](=O)[O-])cc1`, -1.5% (inactive); for `C[C@H]1CN([C@@H](C)CO)C(=O)c2cc(Br)cnc2O[C@H]1CN(C)S(=O)(=O)c1cccs1`, 3.8% (inactive). For `O=C(Nc1ccncc1)c1ccccc1[N+](=O)[O-]` the value was 28.4% (active); for `O=C(CSc1nnc(CN2CCCC2)n1-c1ccc(F)cc1)c1ccc2c(c1)OCO2`, 0% (inactive); for `OCCC1CN(Cc2ccc3nsnc3c2)CCN1C1CCCC1` (configuration not stated), 1.5% (inactive). Regarding `CCOC(=O)C1(Cc2cccc(OC)c2)CCCN(S(=O)(=O)c2cccnc2)C1` (configuration not stated), the survival enhancement was 1.2% (inactive). Turning to `Cc1ccccc1N1CCN(Cc2nc(Cc3ccccc3F)no2)CC1`, the survival enhancement was -0.1% (inactive). Turning to `CN(C)C(=O)CCc1ccc2c3c([nH]c2c1)[C@]1(C)[C@@H](C(=O)N2CCCCC2)C[C@H](CC(=O)NCCC2=CCCCC2)C(=O)N1CC3`, the survival enhancement was 1% (inactive).

On to `COC(=O)C1NN=C(C(=O)c2ccc(Br)cc2)C1c1cccc(Br)c1` (configuration not stated), for which the survival enhancement was 2.6% (inactive). For `C=CCn1nc(-c2ccccc2)c2c(C)onc2c1=O` the value was 0.6% (inactive); for `CCOc1ccc(OCC)c(-c2c(=O)n(OCc3ccc(Cl)cc3)c3ccccc3[n+]2[O-])c1`, 0% (inactive); for `Cc1c(S(=O)(=O)N2CC(C)CC(C)C2)c(=O)n(C)c(=O)n1C` (configuration not stated), -0.4% (inactive). With `CC1(C(=O)NCCc2c[nH]c3ccccc23)C=CC2(CCCCC2)N1C(=O)c1ccccc1` (configuration not stated), the survival enhancement is -0.6% (inactive).

`Cc1ccc(CCN2CC(C(=O)NCCc3ccccc3)CC2=O)cc1` (configuration not stated): the survival enhancement is 0.1% (inactive). For `CCNC(=O)Nc1ccc(S(=O)(=O)Nc2cnc(C)nc2C)cc1` the value was -0.1% (inactive); for `C[C@H](CO)N1C[C@H](C)[C@@H](CN(C)C(=O)C2CCCCC2)OCc2cnnn2CCCC1=O`, 5.1% (inactive); for `CC(=O)Nc1ccc(S(=O)(=O)Oc2ccc(/C=N/N=C3/NC(=O)C(CC(=O)O)S3)cc2)cc1` (configuration not stated), 2% (inactive).

As for `CCc1nnc(NC(=O)C2CC(=O)N(c3ccc4c(c3)OCCO4)C2)s1` (configuration not stated), the survival enhancement was -0.7% (inactive). `CC(/C=C/c1ccco1)=N/NC(=O)C1COc2ccccc2O1` (configuration not stated): the survival enhancement is -0.2% (inactive). In the case of `N#C/C(=C/c1cccc([N+](=O)[O-])c1)c1nnc2n1CCCCC2`, the survival enhancement was 32.2% (active).

For the compound `CCNC(=O)c1c(O)c2cccc3c2n(c1=O)CC3`, the survival enhancement was 8.3% (inactive). Regarding `Nc1ncnc2c1ncn2[C@@H]1O[C@H](C(=O)NCC(F)(F)F)[C@@H](O)[C@H]1O`, the survival enhancement is 1.8% (inactive). For `Cn1cc(CN2CCCC(CO)C2)c(-c2ccc(Oc3ccccc3)cc2)n1` (configuration not stated) the value was 4.5% (inactive).

Consider `CNC(=O)NC(=O)C(OC(=O)c1cccc(S(=O)(=O)N2CCCCC2)c1)c1ccccc1` (configuration not stated), for which the survival enhancement was 0.1% (inactive). With `O=C(CS(=O)(=O)c1cn(Cc2ccc(Cl)cc2)c2ccccc12)N1CCOCC1`, the survival enhancement is 0.6% (inactive).

For `COc1ccc(N2C(=O)/C(=C\c3ccco3)N=C2SCC(N)=O)cc1Cl`, the survival enhancement is -1.3% (inactive). For `Cc1nccn1-c1ccc(NC(=O)[C@H]2O[C@@H](n3cnc4c(N)ncnc43)[C@H](O)[C@@H]2O)cc1` the value was 1.4% (inactive); for `Cc1ccc(Cl)c(OCC(=O)N(C)CC(=O)Nc2ccc(N3CCOCC3)cc2)c1`, 0% (inactive). For the compound `COc1ccc(C(C(=O)NCc2ccccc2)N(Cc2cccs2)C(=O)c2cnccn2)cc1` (configuration not stated), the survival enhancement is 6.6% (inactive). `COC(=O)c1ccc(NC(=S)Nc2cccc(C)n2)cc1`: the survival enhancement is 0.3% (inactive). For `Cc1ccc(OS(=O)Nc2cccc3nccnc23)cc1` (configuration not stated) the value was 1.2% (inactive); for `CCN1C[C@@H]2[C@@H]3C(=O)N(C)C(=O)[C@@H]3[C@](C)(C1=O)N2C(=O)c1ccccc1`, -1.3% (inactive); for `CCC1CCCCN1CCNS(=O)(=O)c1ccc2c(c1)CCN2C(C)=O` (configuration not stated), -1.5% (inactive). As for `CC(=O)c1cnn(-c2cc(Oc3ccc(F)cc3)ncn2)c1C`, the survival enhancement is 2.8% (inactive). In the case of `O=C(Nc1ccc(OC(F)(F)F)cc1)c1ccc2c(c1)no[n+]2[O-]`, the survival enhancement is -0.6% (inactive). As for `COc1cccc(CNC(=O)CCN2C(=S)NC(C)(C)CC2C)c1` (configuration not stated), the survival enhancement was -0.7% (inactive). Regarding `O=C(NCc1cccnc1)c1cc(C2CCCN(C(=O)C3CCCCC3)C2)on1` (configuration not stated), the survival enhancement is 0.4% (inactive). With `COC(=O)C1=C(Nc2ccc(C)cc2)C=C(C)C(C(=O)OC)C1c1ccc(F)cc1` (configuration not stated), the survival enhancement was -0.6% (inactive). As for `O=c1[nH]cccc1-c1nc2ccccc2n1Cc1ccc(Cl)cc1`, the survival enhancement was 1.9% (inactive). Consider `CC(C)C(C)(C#N)NC(=O)CSc1nc2scc(-c3ccccc3)c2c(=O)[nH]1` (configuration not stated), for which the survival enhancement was -0.3% (inactive). `C=CCOc1ccc(C2/C(=C(\O)c3c(C)[nH]c(C(=O)OC)c3C)C(=O)C(=O)N2CCN(C)C)cc1` (configuration not stated): the survival enhancement was 3.5% (inactive). Turning to `COC(=O)c1ccc2nc(C3CCCCC3)c(Cc3cccc(F)c3)n2c1`, the survival enhancement was -0.3% (inactive). On to `CNC(=O)c1nnc(Cc2ccc(Cl)cc2)o1`, for which the survival enhancement was 0.3% (inactive). `N#C/C(=C(\O)CCl)c1nnc2n1CCCCC2`: the survival enhancement was 2.8% (inactive).

Turning to `CCc1ccc([C@@H]2CC(=O)[C@@H]3CN(S(=O)(=O)c4ccc(C)cc4)[C@H](c4ccc(Cl)cc4)C[C@@H]3N2S(=O)(=O)c2ccc(C)cc2)cc1`, the survival enhancement was 0.5% (inactive). As for `CC1(C(=O)NS(=O)(=O)c2cccc(F)c2)CCN1C(=O)Cc1cc(F)ccc1F` (configuration not stated), the survival enhancement is 0.9% (inactive). Regarding `CCCCSc1nnc2c(n1)OC=Nc1ccccc1-2`, the survival enhancement is 1% (inactive).
